Out of some 69,000 compounds screened, about 8,600 (12%) showed an effect of 50% or more. This excerpt belongs to a sample that is enriched for strong results.

For this experiment, the system named is Plasmodium berghei. Description: Screen against P. berghei liver stage (PbLuc), transformed with Luciferase, at 10uM. The settings on record: tested at 10 uM. The format is functional, HepG2.
In the case of `O=C([C@@H]1CC[C@@H]2[C@@H](CCN2c2ccncn2)O1)N1CCCCO1`, the INHIBITION is on record as 5.68%.

As to `Fc1cnc(N2CCCC3(CN(Cc4ccncc4)CCO3)C2)nc1` (stereo not drawn), the INHIBITION is recorded as 1.71%.

For the molecule `Cc1c(O)cccc1C(=O)N1CCCC2(C1)C(=O)N(C)c1ccccc12` (stereo not drawn), the INHIBITION stood at 17.7%.

Regarding `O[C@H]1CN(Cc2ccc3c(c2)OCCO3)CC[C@@]12CCCO2`, the INHIBITION amounted to 19.6%.

In the case of `CCc1nc(N)nc(NCCC(=O)NC2CCCCC2)c1C`, the INHIBITION is 41.5%.

For the molecule `CN1CC[C@]2(CN(CC3CCOC3)C[C@H]2c2ccccc2)C1=O` (stereo partly drawn), the INHIBITION turned out to be 57.3%.

On to `CN(C)C(=O)COC[C@@H]1CC[C@H]2[C@H](CCN2c2ccccn2)O1`, for which the INHIBITION is recorded as 11.4%.

`Cc1cccc(OCCCNC(=O)NC(C)c2nncn2C)c1` (stereo not drawn): the INHIBITION is 15.9%.

In the case of `COc1ccc(-c2cc3nc([C@H](C)NC(=O)C4CC4)nn3cn2)cc1`, the INHIBITION is on record as -5.71%.

In the case of `O=C(CN1CCN(c2ccc3nncn3n2)CC1)NC1CCCC1`, the INHIBITION amounted to -0.219%.

For the molecule `C[C@@H]1CN(C(=O)CCN2CCCC2)CC[C@@]1(O)C1CCC1`, the INHIBITION is given as 27.9%.

Take `O=C(NC1CCCC1)N1C[C@H]2CN(c3ccccn3)C[C@@]2(C(=O)O)C1`: the INHIBITION was determined as 6.27%.

`Cn1ccnc1C(=O)N1CCC2(CCN2c2ncccn2)C1` (stereo not drawn): the INHIBITION turned out to be 71.3%.

`NCCO[C@H]1C[C@@H](O)C12CCN(C(=O)CCOc1ccccc1)CC2`: the INHIBITION was 5.67%.

Turning to `Cc1nc(N2CCCC2)nc2c1CN(C(=O)N(C)C)CC2`, the INHIBITION came to 37.1%.

Consider `Cc1nc(CN2CCCC(N(C)Cc3nc(C)c(C)o3)C2)no1` (stereo not drawn), for which the INHIBITION is given as -31.8%.

Take `COCCN1CCc2cc(C(=O)NC(C)C)c(NCC3CC3)nc2CC1`: the INHIBITION was 70.8%.

In the case of `COc1ncnc2c1CCN(Cc1nccs1)CC2`, the INHIBITION was -20.1%.

On to `CC(C)(N)c1cn(C2CCN(c3ncccc3Cl)CC2)nn1`, for which the INHIBITION is listed as 30.4%.

With `CCN(CC)c1nc(Nc2cccc(C(C)O)c2)nc2ccccc12` (stereo not drawn), the INHIBITION is listed as 87.2%.

With `Cc1cc(C(=O)N2CCCC3(CNC(=O)O3)C2)c2c(C)nn(C)c2n1` (stereo not drawn), the INHIBITION is reported as 54.1%.

In the case of `CCn1c(Cn2cncn2)nnc1C1CCN(Cc2ccncc2)CC1`, the INHIBITION is reported as -22.1%.

As to `Cc1ccc(N2CCCC(NCc3cc(C)on3)C2)nn1` (stereo not drawn), the INHIBITION is on record as 27.4%.

With `COC(=O)c1ccc(N2CCN(C(=O)c3cc(C)on3)C(C)C2)cc1` (stereo not drawn), the INHIBITION worked out at 54.3%.

Turning to `Cc1csc(CNC(=O)NC(C)c2ccc3c(c2)OCCO3)n1` (stereo not drawn), the INHIBITION came to 44.9%.

As for `CC(C)(C)N1CC(C(=O)NCc2cn3cccnc3n2)CC1=O` (stereo not drawn), the INHIBITION came to 53.9%.

For the molecule `COc1cc2c(cc1CNC(=O)Cc1ccc(C)nc1)OC(C)C2` (stereo not drawn), the INHIBITION was found to be -25.3%.

Turning to `c1ccc(Cn2cccn2)c(CN2CCC3(CCCNC3)C2)c1` (stereo not drawn), the INHIBITION was found to be 4.87%.

Take `CC(C)C(=O)N1CCC(C)(c2cc[nH]n2)CC1`: the INHIBITION is reported as -16.9%.

As to `CC(C)Cn1cc2nc(N)[nH]cc-2c1=O`, the INHIBITION is given as 29.2%.

Turning to `NC(=O)Cc1csc(NC(=O)C2CSCCC(=O)N2)n1` (stereo not drawn), the INHIBITION was 32.1%.

As for `O=C(Cc1ccccc1Cl)N1CCN(CC(O)COCCO)CC1` (stereo not drawn), the INHIBITION turned out to be 57.85%.

Regarding `CNc1ncc(CN(C)c2nc(C)c3ccc(S(C)(=O)=O)cc3n2)cn1`, the INHIBITION is given as -9.54%.

Consider `Fc1ccc2[nH]c([C@H]3CCN(C4CCOCC4)C3)nc2c1`, for which the INHIBITION was 31.2%.

For `CCS(=O)(=O)N1Cc2ncn(CC3CC3)c2C(COCC2CC2)C1` (stereo not drawn), the INHIBITION is reported as 9.51%.

In the case of `COc1ccccc1OC1(C(=O)O)CCN(c2nc(C)cnc2C)CC1`, the INHIBITION was determined as 56.5%.

`CCOCC(=O)NC1(c2nc(C)cs2)CCCC1`: the INHIBITION is listed as 25.2%.

For the molecule `Cc1ccc(C)c(S(=O)(=O)CCN2CCc3c(ncn3C)C2)c1`, the INHIBITION stood at 19.4%.

Turning to `CC[C@@H](C)[C@@H](N)C(=O)Nc1cccc(-c2cnc(N(C)CCO)nc2)c1`, the INHIBITION is recorded as 8.53%.

Turning to `O=C(NCc1cccnc1N1CCCCC1)c1ccc2c(c1)OCO2`, the INHIBITION stood at -1.85%.

As to `CC(=O)N1CCC2(CCN(CC3CCOC3)C2)CC1` (stereo not drawn), the INHIBITION stood at 42.1%.

Regarding `CC(C)CNC(=O)c1sccc1-n1cnnn1`, the INHIBITION is reported as 32.3%.

For the molecule `O=C1CNc2ncnc(NCc3cccs3)c2N1`, the INHIBITION is given as -25.5%.

In the case of `COCCc1noc(Cn2c(=O)[nH]c3ccccc32)n1`, the INHIBITION came out at -16.5%.

As for `O=C(CCn1cccn1)NCC(c1cccs1)N1CCOCC1` (stereo not drawn), the INHIBITION is listed as 56.1%.

Regarding `CN1CCCC1c1ccnc2nccn12` (stereo not drawn), the INHIBITION was determined as 19.9%.

For `CCc1ccc(C(=O)Nc2cc(N3CCNC3=O)ccc2Cl)o1`, the INHIBITION was found to be 32.9%.

With `Cc1ccc(O)c(CN(CCCn2ccnc2)Cc2ccc(C)s2)c1`, the INHIBITION came out at 79.7%.

Consider `COc1ccncc1NC(=O)c1[nH]nc(C(C)C)c1Br`, for which the INHIBITION came to 31.1%.

For `CC1COCCN1C(=O)COc1cccc(Oc2ccccn2)c1` (stereo not drawn), the INHIBITION is listed as -20.6%.

As for `COCCNC(=O)[C@H]1C[C@@H]2CCN(c3ncccn3)C[C@@H]2O1`, the INHIBITION turned out to be 25.3%.

With `CN1CCCc2cc(-c3cncn3CC(=O)NC(C)(C)C)ccc21`, the INHIBITION was found to be 18.3%.

In the case of `COc1ccc(CN(CC2CCCO2)c2nc3c(s2)c(C)nn3C)cc1` (stereo not drawn), the INHIBITION came to 87.1%.

For the origin of these results see ChEMBL document CHEMBL4513216, “Probing the Open Global Health Chemical Diversity Library for Multistage-Active Starting Points for Next-Generation Antimalarials” (ACS Infect Dis, 2020).
